Reference: PubChem BioAssay (NCATS)
Records with an inconclusive call do not appear. Where a call stands in place of a potency, no number is given. Active and inactive are the calls of the source. The call rests on the fitted dose curve; in most records, active means well fitted inhibition curve with a large enough effect; inconclusive means small, poorly fitted or top-dose-only effect; inactive means flat fitted curve, though single readings scatter. Bridge positions count the residues as written; N and C are the ends. Square brackets hold non-standard residues; d marks the D form. Peptide text beside a SMILES is read from it. * marks the point of attachment. Ileψ(thiazoline)Cys = CC[C@H](C)[C@H](N)C1=N[C@H](C(=O)*)CS1; d(aIle) = CC[C@H](C)[C@@H](N)C(=O)O; dOrn = NCCC[C@@H](N)C(=O)O

What follows are compounds tested on CP252 (assay: qHTS profiling for inhibitors of Plasmodium falciparum proliferation (AID 504749; further: nearly all actives have a fitted effect of over 60% in size)). Settings: P. falciparum in erythrocytes, SYBR Green DNA, 72 h; series mostly up to 12.8 µM.
In short: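 P. falciparum-infected erythrocytes (0.3% parasitemia, 2.5% hematocrit final) were exposed to compounds for 72 h at 37 C in 5% CO2, then lysed with SYBR Green buffer overnight at room temperature; parasite DNA fluorescence was normalized to artemisinin and DMSO controls.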
Potency means the concentration at half of the fitted maximal effect.

Compound | Potency
C[C@@H]1C[C@H]2[C@@H]3C[C@H](F)C4=CC(=O)C=C[C@@]4(C)[C@]3(F)[C@H](O)C[C@]2(C)[C@@]1(O)C(=O)CO | inactive
C[C@H](O)Cn1cnc2c1c(=O)n(C)c(=O)n2C | inactive
CCCCC[C@H](O)/C=C\[C@@H]1[C@H](O)CC(=O)[C@@H]1CCCCCCC(=O)O | inactive
CC(=C(CCOP(=O)(O)O)SC(=O)c1ccccc1)N(C=O)Cc1cnc(C)nc1N | inactive
NC[C@@H]1O[C@@H](O[C@H]2[C@H](O)[C@H](O[C@@H]3O[C@H](CO)[C@@H](O)[C@H](N)[C@@H]3O)[C@@H](N)C[C@H]2N)[C@H](N)C[C@@H]1O | inactive
CCc1c(C)[nH]c2c1C(=O)[C@H](CN1CCOCC1)CC2 | inactive
C=C1c2c(Cl)ccc(O)c2C(O)=C2C(=O)[C@@]3(O)C(O)=C(C(N)=O)C(=O)[C@@H](N(C)C)[C@@H]3[C@@H](O)[C@H]12 | inactive
CCC(=O)OCC(=O)[C@@]1(OC(=O)CC)[C@H](C)C[C@@H]2[C@@H]3[C@H]([C@@H](O)C[C@@]21C)[C@]1(C)C=CC(=O)C=C1C[C@@H]3Cl | inactive
CC[C@H](C)[C@H](N)C1=N[C@H](C(=O)N[C@@H](CC(C)C)C(=O)N[C@@H](CCC(=O)O)C(=O)N[C@@H](C(=O)N[C@H]2CCCCNC(=O)[C@@H](CC(N)=O)NC(=O)[C@@H](CC(=O)O)NC(=O)[C@@H](Cc3cnc[nH]3)NC(=O)[C@@H](Cc3ccccc3)NC(=O)[C@@H]([C@@H](C)CC)NC(=O)[C@@H](CCCN)NC2=O)[C@@H](C)CC)CS1 ({Ileψ(thiazoline)Cys}-LE[d(aIle)]K[dOrn][d(aIle)][dF][dH][dD][dN]; lactam 4-C) | inactive
O=C(N/N=C\c1ccc([N+](=O)[O-])o1)c1ccc(O)cc1 | 3.16 µM (active)
C[C@@H](CNC1CCCCC1)OC(=O)c1ccccc1 | inactive
CCOC(=O)O[C@@H](C)OC(=O)[C@@H]1N2C(=O)[C@@H](NC(=O)[C@@H](N)c3ccccc3)[C@H]2SC1(C)C | inactive
Cc1cccc(CN2CCN([C@@H](c3ccccc3)c3ccc(Cl)cc3)CC2)c1 | inactive
Cc1ccsc1/C=C\C1=NCCCN1C | inactive
O=C(O)COCCN1CCN([C@@H](c2ccccc2)c2ccc(Cl)cc2)CC1 | inactive
C#C[C@]1(O)CC[C@@H]2[C@H]3CCC4=CCCC[C@@H]4[C@@H]3CC[C@@]21C | inactive
CC1(C)[C@@H](OC(=O)CCC(=O)O)CC[C@@]2(C)[C@H]1CC[C@@]1(C)[C@H]2C(=O)C=C2[C@H]3C[C@](C)(C(=O)O)CC[C@]3(C)CC[C@@]21C | inactive
C[C@H](CCC(=O)O)[C@H]1CC[C@@H]2[C@@H]3[C@@H](O)C[C@H]4C[C@@H](O)CC[C@@]4(C)[C@H]3CC[C@@]21C | inactive
CN1CCO[C@H](c2ccccc2)c2ccccc2C1 | inactive
